37 compounds from PubChem BioAssay (NCATS) can be followed below.

Structures are written as SMILES. Records with an inconclusive call do not appear. Calls of active or inactive are those of the source. Calls follow the shape of the dose curve; as a rule, active = well fitted inhibition curve with a large enough effect; inconclusive = small, poorly fitted or top-dose-only effect; inactive = no such curve, though single readings can be large or run the other way.
Potency is read from the fitted curve at half-maximal effect.

The subject of this test is Zika virus NS2B-NS3 protease (unlinked). The experiment in a line: Optimization of GU AMC qHTS for Zika virus inhibitors: Unlinked NS2B-NS3 protease assay (AID 1347151). Also: nearly all actives have a fitted effect of over 80% in size.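 As to activity change, negative = inhibition: 0% = no-inhibitor control and -100% = no-enzyme control.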 As to conditions: recombinant ZIKV NS2B-NS3 protease, fluorogenic AMC substrate; series mostly up to 52.5 µM; activity change, negative = inhibition: at the top concentration. Summed up:
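Fluorescence read-out (340 nm ex / 450 nm em) of AMC peptide cleavage, taken immediately and after 15 min at room temperature (~20% conversion). Enzyme was the unlinked NS2B–NS3 complex at 25 nM in Tris pH 8.0 buffer.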
In general terms: Quantitative high-throughput screening tests each substance at several concentrations.
Take `CCCCCCCCc1ccc(-c2ccc(C(=O)O)cc2)cc1`: the Potency is 11.9 µM (active).
As for `NCCCCCCCCCCN`, the “activity change, negative = inhibition” value is 7.31% (inactive).
Same read-out and setting: with `OC[C@H]1O[C@@H](n2cnc3c(NC4CCCC4)ncnc32)[C@H](O)[C@@H]1O` the figure was 1.12% (inactive); with `Fc1ccc(C(OCCCc2cnc[nH]2)c2ccc(F)cc2)cc1`, 5.33% (inactive); with `CN[C@H](CC(C)C)C(=O)N[C@H]1C(=O)N[C@@H](CC(N)=O)C(=O)N[C@H]2C(=O)N[C@H]3C(=O)N[C@H](C(=O)N[C@H](C(=O)O)c4cc(O)cc(O)c4-c4cc3ccc4O)[C@H](O)c3ccc(c(Cl)c3)Oc3cc2cc(c3O[C@@H]2O[C@H](CO)[C@@H](O)[C@H](O)[C@H]2O[C@H]2C[C@](C)(N)[C@H](O)[C@H](C)O2)Oc2ccc(cc2Cl)[C@H]1O`, -1.17% (inactive).
`S=C(S)OC1CC2CC1C1CCCC21` (configuration not stated): the “activity change, negative = inhibition” value is -8.03% (inactive).
On the same count and under the same terms, for `CC(C)NC[C@H](O)COc1cccc2[nH]ccc12` the value was 1.76% (inactive); for `Oc1ccc(C2CNCc3sccc32)cc1O` (configuration not stated), -20.5% (inactive).
On to `O=C(c1ccc(Cl)cc1)N1CCN(c2ccc([N+](=O)[O-])c3ncccc23)CC1`, for which the “activity change, negative = inhibition” value was -18.5% (inactive).
The same measure, in the same setting: with `OCC1O[C@H](O)C(Cl)C(O)C1O` (some centres not stated) the figure was 1.23% (inactive).
Same read-out and setting: for `COc1ccc2c(c1)CCC1C2CC[C@@]2(C)C1CC[C@@H]2NCCCCCCN1C(=O)CCC1=O` (some centres not stated) the value was 9.26% (inactive); for `CN1CC(=O)N/C1=N/C(=O)Nc1cccc(Cl)c1`, 2.4% (inactive).
On the same count and under the same terms, with `NC[C@@H]1O[C@H](C23CC4CC(CC(C4)C2)C3)Cc2c1ccc(O)c2O` the figure was -6.88% (inactive); with `Nc1nc(Nc2ccccc2)nc2c1ncn2[C@@H]1O[C@H](CO)[C@@H](O)[C@H]1O`, 2.53% (inactive).
`C[N+]1(C)C2CC(OC(=O)[C@H](CO)c3ccccc3)CC1C1OC12` (some centres not stated): the Potency result is “inactive”.
With `CC(=O)N[C@H](C(=O)O)C(C)(C)SN=O`, the “activity change, negative = inhibition” value is -2.35% (inactive).
Same read-out and setting: with `N=c1ccn2c(n1)O[C@H]1[C@H](O)[C@@H](CO)O[C@H]12` the figure was 3.94% (inactive); with `COc1cccc(C(=O)NCCN2CCN(c3ccc(Cl)cc3)CC2)c1`, 5.94% (inactive); with `CCCCC#Cc1nc(NC)c2ncn([C@@H]3O[C@H](CO)[C@@H](O)[C@H]3O)c2n1`, -10.9% (inactive).
Take `CN1[C@@H](CC(=O)c2ccccc2)CCC[C@H]1C[C@H](O)c1ccccc1`: the “activity change, negative = inhibition” value is 3.04% (inactive).
Same read-out and setting: for `NC(CCCP(=O)(O)O)C(=O)O` (configuration not stated) the value was 2.29% (inactive); for `COc1cc(C(O)CO)ccc1OS(=O)(=O)O` (configuration not stated), 3.46% (inactive); for `NC[C@H]1O[C@@H](n2cnc3c(N)ncnc32)[C@H](O)[C@@H]1O`, 0.274% (inactive).
On the same count and under the same terms, with `NC(N)=NC(=O)c1nc(Cl)c(N2CCCCCC2)nc1N` the figure was -15.9% (inactive).
On to `CCOC(=O)C1=C(C)NC(C)=C(C(=O)OCC)C1c1c(F)c(F)c(F)c(F)c1F`, for which the Potency is 23.8 µM (active).
As for `C=C[C@H]1CN2CC[C@@H]1C[C@@H]2[C@@H](O)c1ccnc2ccc(OC)cc12`, the Potency is 26.7 µM (active).
Turning to `CC[C@H]1OC(=O)[C@H](C)[C@@H](O[C@H]2C[C@@](C)(OC)[C@@H](O)[C@H](C)O2)[C@H](C)[C@@H](O[C@@H]2O[C@H](C)C[C@H](NC)[C@H]2O)[C@](C)(O)C[C@@H](C)CN(C)[C@H](C)[C@@H](O)[C@]1(C)O`, the “activity change, negative = inhibition” value was 5.19% (inactive).
For `Cn1c(=O)c2[nH]c(-c3ccccc3)nc2n(C)c1=O`, the Potency was 4.74 µM (active).
For the compound `CC(=O)SCC[N+](C)(C)C`, the “activity change, negative = inhibition” value was 4.42% (inactive).
On the same count and under the same terms, with `CN1C2CC(OC(=O)[C@H](CO)c3ccccc3)CC1C1OC12` (some centres not stated) the figure was -0.583% (inactive).
Still for that read-out and setting: with `CN(C)C(N)=NCCC[C@H](N)C(=O)O` the figure was 1.36% (inactive); with `CN(C)c1nc(N)c(C(=O)N=C(N)N)nc1Cl`, -25.3% (inactive).
Same read-out and setting: with `CO/N=C(\C(=O)N[C@@H]1C(=O)N2C(C(=O)O)=C(COC(C)=O)CS[C@H]12)c1csc(N)n1` the figure was 0.723% (inactive); with `COC1=C(OC)C(=O)c2ccccc2C1=O`, -20.1% (inactive).
Consider `O=C1/C(=C/c2ccsc2)CC/C1=C\c1cccs1`, for which the “activity change, negative = inhibition” value was -15.3% (inactive).
Same read-out and setting: for `CC(C)NC[C@@H](O)c1ccc(O)c(O)c1` the value was 7.14% (inactive).
`O=C(CCc1ccncc1)NNC(=O)N1Cc2ccccc2Oc2ccc(Cl)cc21`: the “activity change, negative = inhibition” value was 4.41% (inactive).
